Shown are actives, neighbours in structure and some others; about 19% of the full set was active somewhere.
TDP1 cell CPT = qHTS for Inhibitors of human tyrosyl-DNA phosphodiesterase 1 (TDP1): qHTS in cells in presence of CPT | chicken DT40 Tdp1-/-;hTDP1 cells + 20 nM CPT, ATP luminescence, 48 h | Potency, µM (series often up to 46.2 µM), without a hit: at the highest dose activity change, negative = growth inhibition, actives largely listed as inhibitors | 12% of 420,000 active | AID 686979, 2013; note: potency is the fitted concentration of half-maximal effect; nearly all actives have a fitted effect of over 55% in size
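Cell growth measured by CellTiter-Glo luminescence after a minimum 48 h, 37 C compound exposure with 20 nM CPT in Tdp1-knockout DT40 cells stably expressing hTDP1, seeded 400/well; qHTS titration format.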
DT40 TDP1 no CPT = qHTS for Inhibitors of human tyrosyl-DNA phosphodiesterase 1 (TDP1): qHTS in cells in absence of CPT; AID 686978, 2013; DT40 Tdp1-/- hTDP1 cells, no CPT, ATP luminescence, 48 h; 15% of 420,000 active; Potency, µM (titrated, usually from 46.2 µM), for the others: top-dose activity change, negative = growth inhibition, hits mostly inhibitors; note: potency is the fitted concentration of half-maximal effect; nearly all actives have a fitted effect of over 55% in size
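Compound effects on proliferation are scored in DT40 Tdp1-/-;hTDP1 cells in the absence of CPT. ATP levels (CellTiter-Glo luminescence) are recorded after a ≥48 hr, 37 °C incubation.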
HT1080-NT tox = qHTS for induction of synthetic lethality in tumor cells producing 2HG: qHTS for the HT-1080-NT fibrosarcoma cell line; AID 686970, 2013; 1.6% of 360,000 active; Potency, µM (doses to about 46.1 µM), for inactives: at the top dose activity, negative = less viability, actives largely listed as cytotoxic; HT-1080-NT fibrosarcoma viability, CellTiter-Glo ATP luminescence, 48 h;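 note: NT is the 2HG producing partner of a matched IDH1 knockdown line; potency is the fitted concentration of half-maximal effect; 0% = DMSO-treated cells and -100% = media-only wells without cells; nearly all actives have a fitted effect of over 55% in size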
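HT-1080-NT; 750 cells/well; 5% FBS RPMI; 48 h compound, 37 degrees C; CellTiter-Glo luminescence; curve fitting and curve-class assignment.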
IL1B secr inh = qHTS for Inhibitors of Inflammasome Signaling: IL-1-beta AlphaLISA Primary Screen | THP-1 LPS/ATP IL-1B secretion, AlphaLISA, 16 h; hits give low values | activity change, % at 57.5 µM | 4.7% of 360,000 active | AID 743279, 2014; in the data active = activity change below about -50%; inconclusive = mostly about -30% to -49%
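Secreted IL-1B measured by AlphaLISA bead assay after 16 h compound exposure of THP-1 cells; compounds (final up to 57.5 uM) added 1 h before LPS (250 ng/mL) and ATP (1.25 mM) stimulation; lower signal means less secretion.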
HT1080 IDH1KD tx = qHTS for induction of synthetic lethality in tumor cells producing 2HG: qHTS for the HT-1080-IDH1KD cell line | Potency, µM (top dose mostly 46.1 µM), without a hit: at the highest dose activity, negative = toxicity, most hits filed as cytotoxic | 2% of 360,000 active | HT-1080 IDH1 knockdown viability, ATP luminescence, 48 h;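 note: potency is the fitted concentration of half-maximal effect; 0% = DMSO wells and -100% = cell-free medium wells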
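Using the IDH1-knockdown HT-1080 line run in the same batch and compound series as the NT line, viability after 48 h at 37 °C was determined by CellTiter-Glo luminescence and expressed as % activity.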
Active calls of the source: *; ? = inconclusive; . = not tested or not shown; [ ] = another dose, or the depositor's remark. Unless noted, calls come from the whole dose curve; as a rule, active = well fitted curve in the direction sought with a large enough effect; inconclusive = small, poorly fitted or top-dose-only effect, or another doubt; inactive = no such curve, though single readings can be large; an effect the other way counts as inactive or inconclusive. Unless noted, % is set by controls: 0 for no effect and ±100 for the full control effect.

SMILES | TDP1 cell CPT | DT40 TDP1 no CPT | HT1080-NT tox | IL1B secr inh | HT1080 IDH1KD tx
COc1ccc(CNC(=O)C2CCN(C(=O)c3ccc(-c4ccccc4)cc3)CC2)cc1 | ? | ? | -11.4% | -20.2 | -28.2%
CSc1nnc(CCNC(=O)c2ccc(-c3cccc(F)c3)cc2)n1-c1ccc(F)cc1 | 9.4%[9.04 µM] | -14.0% | . | . | .
CN(C)c1ccc(C(CNC(=O)c2ccccc2)N2CCc3ccccc32)cc1 (configuration not stated) | 7.31µM* | 14.6µM* | . | . | .
FC(F)(F)c1cnc2c(c1)[nH]c(=S)n2-c1ccc(Cl)cc1 | 20.6µM* | ? | -22.3% | -27.5 | -15.4%
Cc1ccc2c(c1)c1c(n2CC(O)CN2C(=O)CNC2=O)C(=O)CCC1 (configuration not stated) | 7.2% | 3.8% | 3.5% | -10.4 | 0.7%
Cc1cc(C)n(-c2nc(NCCN(C)C)c3c4c(sc3n2)CCCC4)n1 | 8.2µM* | 6.51µM* | 20.6µM* | -98.4* | 20.6µM*
O=C(c1ccccc1)N1CCc2cc(CNS(=O)(=O)c3ccc(Cl)s3)ccc21 | ? | 16.4µM* | . | . | .
COc1cc(CN2CCCC(N3CCN(c4ccccc4C)CC3)C2)ccc1O (configuration not stated) | 13µM* | ? | -26.0% | -6.3 | ?
CC(C)c1ccc(CNNC(=O)c2ccccc2)cc1 | ? | ? | -16.5% | -1.1 | -0.1%
CN1C(=O)Cc2cc(S(=O)(=O)N3CCOCC3)ccc21 | -21.6% | -13.6% | 22.0% | 0.0 | 26.6%
O=S(=O)(NCC(c1cccnc1)N1CCc2ccccc2C1)c1ccccc1 (configuration not stated) | 7.2% | -5.8% | 0.1% | 13.1 | 2.4%
Clc1cccc(-c2nnc(SC/C=C/c3ccccc3)n2Cc2ccco2)c1 | 20.6µM* | ? | ? | -84.4* | ?
Cc1cc(C(=O)Oc2cccnc2)ccc1[N+](=O)[O-] | 0.2% | -21.9% | 1.4% | 19.0 | 8.2%
Cc1ccc(C2(c3ccccc3)NC(=O)N(CC(=O)NC3(C#N)CCCC3)C2=O)cc1C (configuration not stated) | -9.5% | -5.3% | -2.4% | -5.0 | -7.2%
CCOC(=O)c1c(NC(=O)COC(=O)c2cccnc2OCC)sc(C(=O)N(CC)CC)c1C | ? | 18.4µM* | 0.9% | -60.1* | -15.8%
Clc1cccc(-c2ccc(CNCc3ccccn3)o2)c1 | ? | ? | -5.7% | 3.6 | -1.0%
CCCCCc1cc(O)c2c(C)cc(=O)oc2c1 | 23.1µM* | 16.4µM* | -29.4% | -25.2 | ?
CC1CCN(c2ncnc3ccccc23)CC1 | 13µM* | 23.1µM* | -11.9% | -27.4 | -13.8%
C=CCC[C@H](Cc1ccc(F)cc1)C(=O)OC[C@@H](NC(=O)[C@@H](CC=C)CC(=O)N(CCO)Cc1ccccc1)C(C)(C)C | 25.9µM* | ? | ? | ? | ?
CCC(Sc1nc2ccccc2c(=O)n1CCc1ccc(OC)c(OC)c1)C(=O)N(CC)CC (configuration not stated) | 6.51µM* | 6.51µM* | . | . | .
O=C(NC(=S)Nc1cccnc1)c1cccs1 | -11.9% | -5.2% | 21.8% | -0.8 | 2.1%
CSc1cccc(NC(=O)C2CCCN(S(=O)(=O)c3ccc4c(c3)CCCN4C(C)=O)C2)c1 (configuration not stated) | 18.4µM* | 20.6µM* | . | . | .
CC(=O)Nc1cc(-c2ccc(N(C)C)cc2)cn2c(-c3ccc(F)c(Cl)c3)cnc12 | 18.4µM* | 14.6µM* | ? | -17.0 | ?
